Test results: the supplement of paper PMC9694430
Counter-ions that a name gives are not always drawn.

Experiments:
Assay in all cases: thermal shift delta Tm vs DMSO control; higher = stronger stabilization (binding)
Settings in all cases: 12.5 µM; protein concentration 2 µM
[1] = system: LOC_OS04G57630-cb004
Outline: (§1)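 Heating from 25°C to 95°C at 0.05°C/s, fluorescence was recorded for 19.5 μl wells of 2 μM E. coli-expressed, purified rice kinase domain in 100 mM potassium phosphate pH 7.5, 150 mM NaCl, 10% glycerol and 5 × SYPRO Orange with compound in DMSO. Boltzmann fits gave melting temperatures for this differential scanning fluorimetry assay. The shift reported is the mean of three replicates against the DMSO-only protein.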

[2] = system: LOC_OS05G07850-cb002
Outline: as §1

[3] = system: LOC_OS05G16824-cb004
Outline: as §1

[4] = system: LOC_OS05G28520-cb001
Outline: as §1

[5] = system: LOC_OS05G30820-cb001
Outline: as §1

[6] = system: LOC_OS05G43570-cb004
Outline: as §1

[7] = system: LOC_OS06G16330-cb003
Chain of LOC_OS06G16330-cb003 (as listed by the source): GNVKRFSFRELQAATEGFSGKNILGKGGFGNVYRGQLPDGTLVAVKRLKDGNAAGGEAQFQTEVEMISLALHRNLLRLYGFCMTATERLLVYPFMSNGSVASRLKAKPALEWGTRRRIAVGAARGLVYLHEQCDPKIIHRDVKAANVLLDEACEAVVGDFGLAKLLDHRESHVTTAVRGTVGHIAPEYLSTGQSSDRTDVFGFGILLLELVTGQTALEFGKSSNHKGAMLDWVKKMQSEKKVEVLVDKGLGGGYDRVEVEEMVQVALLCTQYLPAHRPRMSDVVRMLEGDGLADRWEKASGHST
Outline: as §1

[8] = system: T1, LOC_OS06G22820-cb001
T1 sequence (whole entry): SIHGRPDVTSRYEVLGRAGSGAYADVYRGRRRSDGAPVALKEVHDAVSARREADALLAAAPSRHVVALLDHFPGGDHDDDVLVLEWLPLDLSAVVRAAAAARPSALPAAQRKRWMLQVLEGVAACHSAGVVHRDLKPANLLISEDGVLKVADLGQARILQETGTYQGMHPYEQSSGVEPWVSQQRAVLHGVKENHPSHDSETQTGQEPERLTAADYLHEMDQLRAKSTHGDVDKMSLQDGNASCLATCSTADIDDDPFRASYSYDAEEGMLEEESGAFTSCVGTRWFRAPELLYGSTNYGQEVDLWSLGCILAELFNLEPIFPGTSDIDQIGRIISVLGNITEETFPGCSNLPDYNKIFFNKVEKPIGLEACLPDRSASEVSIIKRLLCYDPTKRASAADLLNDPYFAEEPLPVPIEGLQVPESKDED
Outline: as §1

[9] = system: LOC_OS07G06570-cb004
Outline: as §1

[10] = system: LOC_OS07G07230-cb001
Outline: as §1
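Also: purified Escherichia coli-expressed rice kinase domain construct.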

SMILES	thermal shift delta Tm [1] [°C]	thermal shift delta Tm [2] [°C]	thermal shift delta Tm [3] [°C]	thermal shift delta Tm [4] [°C]	thermal shift delta Tm [5] [°C]	thermal shift delta Tm [6] [°C]	thermal shift delta Tm [7] [°C]	thermal shift delta Tm [8] [°C]	thermal shift delta Tm [9] [°C]	thermal shift delta Tm [10] [°C]
CCN(CC)CCCC(C)Nc1ccnc2cc(Cl)ccc12 (stereo not given) [Chloroquine Phosphate]	0.53	0.78	-0.51	0.02	0.51	0.55	-3.04	0.22	0.72	0.52
COc1cc(Nc2ncc3c(n2)-c2ccc(Cl)cc2C(c2c(F)cccc2OC)=NC3)ccc1C(=O)O [Alisertib (MLN8237)]	-0.1	10.3	5.74	0.02	0.19	0.06	2.21	0.35	0.77	0.11
O=C(NCCCNc1nc(Nc2cccc(NC(=O)N3CCCC3)c2)ncc1I)c1cccs1	5.69	12.1	10.4	0.99	3.99	1.24	9.95	0.36	0.51	0.21
CN(C)CCCn1cc(C2=C(c3c[nH]c4ccccc34)C(=O)NC2=O)c2ccccc21	0.12	3.88	1.25	0.24	0.37	0.07	0.14	0.44	0.94	0.81
CS(=O)(=O)CCNCc1ccc(-c2ccc3ncnc(Nc4ccc(OCc5cccc(F)c5)c(Cl)c4)c3c2)o1	-0.1	1.34	-0.68	0.97	0.44	0.61	-0.63	1.04	0.83	0.48
CN1CCN(c2ccc3nc(-c4c(N)c5c(F)cccc5[nH]c4=O)[nH]c3c2)CC1 [Dovitinib (TKI-258, CHIR-258)]	1.24	6.74	12.6	1.08	0.71	0.77	3.64	0.56	1.13	0.36
N#Cc1cnc(Nc2cc(NC[C@H]3CNCCO3)c(C(F)(F)F)cn2)cn1	0.23	4.22	4.42	0.04	0.75	0.11	2.23	0.3	1.08	0.52
CC(C)CC(=O)Nc1n[nH]c2c1CN(C(=O)C1CCN(C)CC1)C2(C)C	0.48	0.58	0.18	0.19	0.53	0.86	-0.05	3.38	0.44	0.05
C=CC(=O)Nc1ccc(CN2C(=O)N(c3cc(OC)cc(OC)c3)Cc3cnc(Nc4ccc(N5CCN(C)CC5)cc4)nc32)cc1	7.31	0.75	1.16	1.83	0.78	0.66	2.37	0.84	2.63	1.29
CC(C)N(CCC(=O)c1ccc2ccccc2c1)Cc1ccccc1	0.41	4.18	-2.65	-0.95	-1.16	-0.34	-1.31	-1.34	0.13	0.23
Cc1ccc(-n2nc(C(C)(C)C)cc2NC(=O)Nc2ccc(OCCN3CCOCC3)c3ccccc23)cc1 [Doramapimod (BIRB 796)]	1.36	1.84	-1.73	0.26	0.82	0.41	0.15	0.9	0.71	0.5
Cc1cnc(Nc2ccc(N3CCN(C)CC3)cc2)nc1Nc1cccc(S(=O)(=O)NC(C)(C)C)c1	2.45	10.4	7.7	1.9	0.89	0.98	5.92	0.43	0.63	-0.42
Nc1ncccc1-c1nc2ccc(-c3ccccc3)nc2n1-c1ccc(C2(N)CCC2)cc1 [Miransertib (ARQ 092) HCl]	-0.29	1.08	-5.68	-0.2	0.04	0.09	-0.91	0.24	1.32	0.36
c1cn2cc(-c3ccc4cn[nH]c4c3)nc(Nc3ccc(N4CCOCC4)cc3)c2n1 [Entospletinib (GS-9973)]	0.36	7.87	0.89	1.02	0.84	0.74	9.22	0.27	1.71	0.6
CNC(=O)c1cc(Oc2ccc(NC(=O)Nc3ccc(Cl)c(C(F)(F)F)c3)cc2)ccn1 [Sorafenib]	2.09	9.44	1.37	-0.04	0.65	1.2	2.66	1.5	1	-0.34
COc1ccc(Oc2cc(NCCC(F)(F)F)c3ncc(-c4ccc(C(=O)NC5CC5)c(C)c4)n3n2)c(F)c1F	0.38	2.11	-2.18	1.04	0.67	0.63	0.09	0.73	-0.39	1.65
CC(C)(O)CC(=O)NCCn1ccc2ncnc(Nc3ccc(Oc4cccc(C(F)(F)F)c4)c(Cl)c3)c21	1.06	0.82	2.1	-0.31	0.35	1.03	0.72	1.33	0.78	-1.32
C=CC(=O)Nc1cccc(Oc2nc(Nc3ccc(N4CCN(C)CC4)cc3)nc3ccsc23)c1	1.01	8.37	2.38	2.64	1.14	1.26	3.14	0.83	2.96	1.41
Oc1ccc(Nc2nc(-c3ccc(Cl)cc3)cs2)cc1	0.01	3.59	-0.03	0.45	1.05	-0.07	0.92	0.79	-0.41	0.38
CC1(C)C=Cc2c(ccc3c2OC[C@@H](c2ccc(O)cc2O)C3)O1 [Glabridin]	0.75	1.39	7.49	0.24	-0.16	0.51	0.92	0.89	0.51	-0.99
